Bioassay records deposited in PubChem BioAssay by National Center for Advancing Translational Sciences (NCATS).
In the library only some 2.5% were active in any assay of this set; here they are far more common.
Cruzain inh noDet: blocks cruzain activity in detergent-free assay | 200,000 tested, 2.3% active | Potency, µM, without a hit: max response, negative = inhibition, most hits filed as inhibitors | purified cruzain, Z-FR-AMC fluorescence, no detergent | AID 1476 | P25779;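 note: plate controls were enzyme without inhibitor for no effect and buffer without enzyme for full effect; nearly all actives have a fitted effect of over 40% in size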
Target sequence (P25779 123-467 limits assumed): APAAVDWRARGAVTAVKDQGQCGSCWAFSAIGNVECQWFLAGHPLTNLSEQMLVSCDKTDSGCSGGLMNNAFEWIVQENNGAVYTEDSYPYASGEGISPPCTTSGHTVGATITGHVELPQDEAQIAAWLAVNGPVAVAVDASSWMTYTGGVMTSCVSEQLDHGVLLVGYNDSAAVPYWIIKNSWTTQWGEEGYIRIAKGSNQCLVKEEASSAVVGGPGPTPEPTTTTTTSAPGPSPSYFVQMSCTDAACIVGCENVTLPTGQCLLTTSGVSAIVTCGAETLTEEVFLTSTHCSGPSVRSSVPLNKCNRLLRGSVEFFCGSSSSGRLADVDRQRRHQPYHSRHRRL
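Purified cruzain at 1.5 nM, pre-incubated 15 min with compound at room temperature in 100 mM sodium acetate pH 5.5, 5 mM DTT, 0.00005% Triton X-100. Reaction started with 2 uM Z-FR-AMC; AMC fluorescence increase over 60 s gives rate.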
Cruzain inh Det: cruzain (T. cruzi) inhibition with detergent; P25779; purified cruzain, Z-FR-AMC fluorescence, 0.01% Triton; Potency, µM, for the others: max response, negative = inhibition, most hits filed as inhibitors; 200,000 tested, 0.43% active;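 note: plate controls were neutral wells for no effect and buffer without enzyme for full effect; nearly all actives have a fitted effect of over 40% in size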
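In this qHTS format, compounds are incubated with 1.5 nM cruzain for 15 min at room temperature before 2 uM Z-FR-AMC is added. Release of AMC is followed at 360/450 nm, and progress is taken as the 60 s fluorescence difference.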
Active calls of the source: *. Calls come from the whole dose curve; as a rule, active = well fitted curve in the direction sought with a large enough effect; inconclusive = small, poorly fitted or top-dose-only effect, or another doubt; inactive = no such curve, though single readings can be large; an effect the other way counts as inactive or inconclusive. Potency is the fitted concentration of half-maximal effect.

`CCn1c(=O)c2cc(C(=O)NCCCN3CCN(c4ccc(F)cc4)CC3)sc2c2ccccc21` gave Cruzain inh noDet -3% and Cruzain inh Det 0%.
`O=C(Nc1ccc(C(=O)N2CCN(c3cccc(Cl)c3)CC2)cc1)c1nsc2ccccc12` gave Cruzain inh noDet 10µM* and Cruzain inh Det -1%.
For Cc1cc(C)c(S(=O)(=O)N2CCN(c3ccc([N+](=O)[O-])c(-n4nc(C)cc4C)c3)CC2)c(C)c1 the results were Cruzain inh noDet 20µM* and Cruzain inh Det -1%.
For CC(=O)NCCCc1nc2ccccc2n1Cc1ccc(C)cc1 the results were Cruzain inh noDet 2% and Cruzain inh Det 3%.
For CN(C)CC(CN(C)C)c1ccccn1 the results were Cruzain inh noDet 12% and Cruzain inh Det -4%.
`CC(C)(C)Nc1nc(N2CCCC2)nc(N2CCCC2)n1` gave Cruzain inh noDet 9% and Cruzain inh Det 3%.
For CCOC(=O)c1ccc(NC(=O)CSc2cc(-c3ccccc3)nc(C)n2)cc1 the results were Cruzain inh noDet 8% and Cruzain inh Det -8%.
`O=C(NC1CC(=O)N(c2ccc(F)cc2)C1)C(c1ccccc1)c1ccccc1` (configuration not stated) gave Cruzain inh noDet -1% and Cruzain inh Det -4%.
`COc1cccc(N2CCN(CC(=O)Nc3nnc(-c4ccccc4)s3)CC2)c1` gave Cruzain inh noDet 25µM* and Cruzain inh Det -2%.
For O=C(OCN1C(=O)c2ccccc2C1=O)C1CCCCC1 the results were Cruzain inh noDet -26% and Cruzain inh Det -1%.
For Cc1ccc(S(=O)(=O)CCC(=O)OCC(=O)Nc2ncc(Cl)cc2Cl)cc1 the results were Cruzain inh noDet -15% and Cruzain inh Det -18%.
`COC(=O)N1[C@H]2CC[C@@]3(C)C=C(C)O[C@]1(C)C3c1ccccc12` gave Cruzain inh noDet 3% and Cruzain inh Det 1%.
`CCOc1ccc(Nc2sc(C(=O)c3ccc4c(c3)OCO4)c(N)c2S(=O)(=O)c2ccc(C)cc2)cc1` gave Cruzain inh noDet 3.2µM* and Cruzain inh Det -3%.
For CS[C@@H](CC(=O)O)C(=O)O the results were Cruzain inh noDet 4% and Cruzain inh Det 4%.
For O=S(=O)(c1cccc(-c2nnc(SCc3ccc(Cl)cc3)o2)c1)N1CCCCC1 the results were Cruzain inh noDet -23% and Cruzain inh Det -1%.
Screening CCS(=O)(=O)N1Cc2ccccc2CC1C(=O)Nc1nccs1 (configuration not stated) returned Cruzain inh noDet -5% and Cruzain inh Det 7%.
`O=C(NCCCN1CCN(c2cccc(Cl)c2)CC1)c1cnn(-c2ccc(F)cc2)c1-n1cccc1` gave Cruzain inh noDet 2% and Cruzain inh Det -3%.
Screening COc1ccc(-c2cc(C(F)(F)F)n3nc(C(=O)O)c(Cl)c3n2)cc1OC returned Cruzain inh noDet 4% and Cruzain inh Det 0%.
For C[C@]1(O)CC[C@H]2[C@@H]3[C@@H](O)CC4=CC(=O)CC[C@@]4(C)[C@H]3CC[C@]21C the results were Cruzain inh noDet 6% and Cruzain inh Det 2%.
Screening O=C(Cc1sc(-c2ccccc2Cl)nc1-c1ccccc1)Nc1ccc(F)cc1 returned Cruzain inh noDet 16µM* and Cruzain inh Det 5%.
COc1cccc(-n2c(SCC(=O)Nc3sc4c(c3C(N)=O)CCC4)nc3ccccc3c2=O)c1 was read as Cruzain inh noDet 25µM* and Cruzain inh Det 2%.
Cc1ccc(C)c(-c2nc3ccc(N)cc3[nH]2)c1 was read as Cruzain inh noDet inconclusive and Cruzain inh Det -1%.
Screening CCc1ccc(C(=O)COC(=O)c2cccc(N3C(=O)c4c(C)nc5ccccc5c4C3=O)c2)cc1 returned Cruzain inh noDet 6.3µM* and Cruzain inh Det 4%.
`COc1ccc2cc(-c3nc4ccc(C(=O)O)cc4[nH]3)c(=O)oc2c1` gave Cruzain inh noDet 6% and Cruzain inh Det 2%.
For CCc1ccccc1NC(=O)Cn1ccn(-c2cc(C)cc(C)c2)c(=O)c1=O the results were Cruzain inh noDet inconclusive and Cruzain inh Det -9%.
`Cc1ccc(NC(=O)/C=C/c2ccc([N+](=O)[O-])s2)cc1` gave Cruzain inh noDet 32µM* and Cruzain inh Det 1%.
CCc1ccc(-n2c(N3CCN(c4ccc(F)cc4)CC3)nc3ccccc3c2=O)cc1 was read as Cruzain inh noDet -9% and Cruzain inh Det -7%.
`O=C(NNC(=O)c1cc2cc3ccccc3nc2s1)c1ccc(F)cc1` gave Cruzain inh noDet 10µM* and Cruzain inh Det inconclusive.
Screening Cc1cccc(OCC(=O)NCc2ccc3c(c2)CCN3C(=O)c2ccccc2)c1 returned Cruzain inh noDet 6% and Cruzain inh Det -1%.
Screening CC(C)C[C@@H](CC(=O)N[C@H](CC(=O)N[C@@H]1CCNC[C@H]1C(=O)N[C@H](CC(=O)N[C@@H](CCC(=O)O)CC(=O)O)Cc1c[nH]c2ccccc12)C(C)C)NC(=O)[C@@H]1CCCC[C@H]1N returned Cruzain inh noDet -14% and Cruzain inh Det 0%.
C[C@H](CN(C)C)C(=O)c1ccccc1C(=O)O was read as Cruzain inh noDet 1% and Cruzain inh Det 4%.
For N#Cc1c(C(F)(F)F)cc(-c2cccs2)nc1SCC(=O)Nc1cccc(C(F)(F)F)c1 the results were Cruzain inh noDet 9% and Cruzain inh Det 0%.
`O=[N+]([O-])c1ccc(Nc2nc3ccccc3s2)cc1` gave Cruzain inh noDet 4µM* and Cruzain inh Det 3.5µM*.
CN(C)c1ccc(C(=O)NCc2ccc3c(c2)CCN3C(=O)c2ccc(Cl)cc2)cc1 was read as Cruzain inh noDet -2% and Cruzain inh Det 6%.
Screening CC1=CC2=NC(=O)/C(=C\c3cc(C)n(-c4ccc(F)cc4)c3C)C(=N)N2O1 returned Cruzain inh noDet 2% and Cruzain inh Det -6%.
COC(=O)NC(=S)Nc1ccc(Oc2ccc(Cl)cc2Cl)c(Cl)c1 was read as Cruzain inh noDet 25µM* and Cruzain inh Det -4%.
CCOC(=O)c1sc(NC(=O)C(CC)OC(=O)C(CC(C)C)NC(=O)c2ccccc2)nc1C (configuration not stated) was read as Cruzain inh noDet -7% and Cruzain inh Det 10µM*.
For CCOC(=O)C1=C(N)n2c(s/c(=C\c3ccco3)c2=O)=C(C(=O)OCC)C1c1ccco1 (configuration not stated) the results were Cruzain inh noDet 7.9µM* and Cruzain inh Det -6%.
O=[N+]([O-])c1ccc(Cl)c(CNc2ncnc3c2ncn3[C@@H]2CCCCO2)c1 was read as Cruzain inh noDet 0% and Cruzain inh Det 1%.
`Cc1ccc(N2C(=O)[C@@H]3[C@H](C2=O)[C@H]2C=C(C(=O)c4ccccc4)C=CN2[C@@H]3C(=O)c2ccc(Cl)cc2)cc1` gave Cruzain inh noDet 3.2µM* and Cruzain inh Det -1%.
COc1ccc(-n2c(C)nn(C)c2=O)cc1 was read as Cruzain inh noDet -3% and Cruzain inh Det 11%.
Screening CC1CCN(C2=C(NS(=O)(=O)c3ccc(Cl)cc3)C(=O)c3ccccc3C2=O)CC1 returned Cruzain inh noDet -18% and Cruzain inh Det -6%.
For O=C(O)C1C(C(=O)O)C(C(=O)O)C1C(=O)O (configuration not stated) the results were Cruzain inh noDet 6% and Cruzain inh Det 2%.
O=C(OCC(=O)N1CCc2ccccc21)c1cccc(S(=O)(=O)N2CCCc3ccccc32)c1 was read as Cruzain inh noDet inconclusive and Cruzain inh Det 3%.
